# Screening results as filed in PubChem BioAssay.
# PGK inhibitor: inhibitors of T. brucei phosphoglycerate kinase. Potency, µM (doses to about 57.5 µM), actives largely listed as inhibitors. PGK/GAPDH coupled, Kinase-Glo luminescence, 60 min. P07378. AID 602233. 0.043% of 380,000 active; further: nearly all actives have a fitted effect of over 60% in size
#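 Luminescent ATP detection (Kinase-Glo Plus) follows a 60-minute room-temperature incubation, with wells lacking PGK as controls. Buffer: 100 mM TEA (pH 7.6), 5 mM MgCl2, 0.01% Tween-20. Coupling enzyme GAPDH (100 nM final) supplies unstable 1,3-BPG in-well.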
# GLP-1R inv ag: GLP-1 receptor (human) inverse agonism; P43220; HEK293 GLP-1R CRE-luciferase, luminescence, 24 h; GLP-1R form is constitutively active; Potency, µM (top dose mostly 38.3 µM), actives largely listed as inhibitors; 1.6% of 410,000 active; AID 624417; further: nearly all actives have a fitted effect of over 55% in size
#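 Constitutively active GLP-1R drives a cAMP-responsive luciferase in stably transfected HEK293 cells; test compounds are added after overnight (12 h) attachment and left 24 hr, and signal loss in luminescence marks inhibition.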
# GLP1R cytotox: cytotoxic in the GLP-1 receptor inverse agonist counter-screen; HEK293 cAMP-luciferase reporter cells, luminescence, 24 h; Potency, µM (doses to about 38.3 µM), hits mostly inhibitors; 0.13% of 410,000 active; AID 624418;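 further: loss of luciferase light is scored as toxicity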
#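 MLSMR compounds, 24 hr on cells at 37 deg C/5% CO2; luminescence after luciferase reagent (12 min RT). Inhibition counted as the undesired cytotoxic outcome.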
# Tb PFK block: inhibitors of T. brucei phosphofructokinase; O15648; T. brucei PFK, ADP-Glo luminescence; Potency, µM (highest dose often 57.5 µM), usual class: inhibitors; 0.17% of 330,000 active; AID 485367; further: nearly all actives have a fitted effect of over 60% in size
# Target sequence (O15648 whole entry, looked up): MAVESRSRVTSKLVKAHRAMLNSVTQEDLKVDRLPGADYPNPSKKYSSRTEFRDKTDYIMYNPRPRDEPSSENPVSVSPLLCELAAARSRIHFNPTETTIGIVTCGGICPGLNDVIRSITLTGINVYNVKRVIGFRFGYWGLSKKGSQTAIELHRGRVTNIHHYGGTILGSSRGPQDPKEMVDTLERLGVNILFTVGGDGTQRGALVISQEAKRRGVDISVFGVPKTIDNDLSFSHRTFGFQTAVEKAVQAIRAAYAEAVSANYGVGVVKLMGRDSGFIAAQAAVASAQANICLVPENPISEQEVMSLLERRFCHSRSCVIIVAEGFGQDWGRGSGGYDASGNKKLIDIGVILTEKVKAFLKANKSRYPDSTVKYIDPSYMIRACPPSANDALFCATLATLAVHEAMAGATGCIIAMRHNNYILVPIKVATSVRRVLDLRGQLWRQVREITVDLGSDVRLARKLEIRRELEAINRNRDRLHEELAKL
#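 In TEA buffer at pH 8.0 with 5 mM MgCl2, enzyme (1.25 nM) converted F6P (0.5 mM) and ATP (0.1 mM) for 45 min at room temperature. ADP product was read by luciferase luminescence.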
# Pin1 inhibitor: inhibitors of human Pin1 | Pin1 FP peptide displacement, HiFluor488, 10 min | Potency, µM (highest dose often 115 µM), usual class: inhibitors | Q13526 | 0.009% of 390,000 active; active means well fitted inhibition curve with a large enough effect in the polarisation, with a control signal flat, not every such curve was filed as active; inconclusive means small, poorly fitted or top-dose-only effect, or effect the other way, or a change in a side signal; inactive means no such curve, though single readings can be large or run the other way; the % refers to the polarisation
# GLP-1R agonist: activates the human GLP-1 receptor; P43220; HEK293 GLP-1R CRE-luciferase, luminescence, 4-6 h; cells express a hypersensitive GLP-1R form; Potency, µM (titrated, usually from 45.6 µM), hits mostly activators; 0.007% of 380,000 active; AID 624172
# A number is an active result; 0 = inactive; ? = inconclusive; - = no result shown; [ ] = another dose, or the depositor's remark. A selection: hits, their analogues and other compounds. The true share with any hit is near 1.8%. Unless noted, the call rests on the fitted dose curve; in most records, active means well fitted curve in the direction sought with a large enough effect; inconclusive means small, poorly fitted or top-dose-only effect, or another doubt; inactive means no such curve, though single readings can be large; an effect the other way counts as inactive or inconclusive.
SMILES,PGK inhibitor,GLP-1R inv ag,GLP1R cytotox,Tb PFK block,Pin1 inhibitor,GLP-1R agonist
COc1cc(/C=C2/SC(=S)N(Cc3ccccc3)C2=O)ccc1O,0,?,?,0,0,0
O=C(NCCc1csc(-c2ccc(C(F)(F)F)cc2)n1)c1ccc(F)c(F)c1,0,10µM,0,-,0,0
COc1ccc(CCNC(=O)c2c(O)nc3ccccn3c2=O)cc1OC,0,0,0,-,0,0
O=c1[nH]c2c(s1)C(c1ccccc1)C1C3CCC(C3)C1S2 (stereo not given),0,6.31µM,0,0,0,0
Nc1nc(NCCO)nc(NC2CCCCC2)c1[N+](=O)[O-],0,0,0,0,0,?
CC(C)(C)NC(=O)C(c1c[nH]c2ccccc12)N(C(=O)Cn1nnc(-c2ccc(Cl)cc2)n1)c1ccccc1F (stereo not given),0,5µM,0,0,0,0
CN1C(=S)N(c2cccnc2)C(=O)/C1=C\c1ccc(C(C)(C)C)cc1,0,11µM,0,0,0,0
Cc1ccccc1C(=O)c1cccn1CC(=O)NCCCN1CCc2ccccc2C1,0,10µM,0,0,0,0
CCOc1ccc(S(=O)(=O)NC2CC2)cc1,0,0,0,0,0,0
O=C(CN1CCN(c2ccc(Cl)cc2)CC1)Nc1ccc(F)cc1,0,?,0,0,0,0
CCCCN(C(=O)c1cccc2c(=O)c(C)c(-c3ccccc3)oc12)c1ccccc1,0,10µM,0,0,?,0
COc1cc(NC(=O)COCc2cc(-c3ccc4c(c3)OCO4)on2)cc(OC)c1,0,0,0,-,0,-
O=[N+]([O-])c1ccc(-c2cnc(SCc3ccccc3Cl)[nH]2)cc1,0,10µM,0,0,0,0
CC(C)=CCCC(C)CN1CCC(N2CCC(C(=O)N3CCOCC3)CC2)CC1 (stereo not given),0,2.5µM,0,0,0,0
Cc1cccc(N2CCN(C(=O)C3CCCN(S(=O)(=O)c4c(C)noc4C)C3)CC2)c1C (stereo not given),0,7.94µM,0,-,0,0
O=[N+]([O-])c1ccc(N=NN(CCO)CCO)cc1,-,0,?,0,0,0
O=C(NCc1ccccc1)C1CCN(C(=O)c2cnn(-c3ccccc3)c2-n2cccc2)CC1,-,0,0,-,?,-
COc1ccc(C(CNC(=O)c2cccc(NS(=O)(=O)c3ccc(C)c(F)c3)c2)N(C)C)cc1 (stereo not given),0,11.2µM,0,0,0,0
Clc1ccc(Cn2nc(-c3ccccc3)nc2-c2ccccc2)cc1,0,7.9µM,0,0,0,0
Cc1ccccc1C(=O)c1cccn1CC(=O)NCCCN1CC(C)CC(C)C1 (stereo not given),0,?,0,0,0,0
CCOc1ccc(NC(=O)CSc2nc3nc(C)c(Cc4ccccc4)c(C)n3n2)cc1,0,0,0,-,0,-
O=C(CCN1C(=O)c2ccccc2Sc2ncccc21)Nc1ccc(F)cc1,0,0,0,-,0,-
Cc1cc(C)nc(-n2nc(C)cc2NC(=O)c2cccc(S(=O)(=O)N(C)C)c2)n1,0,0,0,0,0,0
CCCC(NC(=S)NCC1CCCO1)C12CC3CC(CC(C3)C1)C2 (stereo not given),0,5.6µM,?,0,0,0
O=C(NC1CC2CCCC(C1)N2C(=O)Nc1ccc(Cl)c(C(F)(F)F)c1)C1CC1 (stereo not given),0,10µM,0,0,0,0
O[C@H]1C[C@H](c2ccccc2)N(CC2CCCCC2)C[C@@H]1n1cc(C2CC2)nn1,0,10µM,?,-,-,0
O=C(O)c1ccccc1NC(c1ccccc1)c1ccc(Cl)cc1 (stereo not given),0,11µM,0,0,0,0
